From PubChem BioAssay (EPA / NIEHS) come the findings set out here.

Inconclusive results are not listed. Calls of active or inactive are those of the source. The calls were made as follows, unless noted: active = hit-call score of the fitted dose curve at least 0.9, where 1 is the maximum; inconclusive = response in the unintended direction; inactive = score below 0.9.

For assay [1], the target named is Hypoxia-inducible factor 1-alpha (Homo sapiens) (UniProt Q16665). The assay can be described thus: ATG_HIF1a_CIS: Attagene CIS-FACTORIAL HepG2 Assay for human Hypoxia Inducible Factor 1 (HIF1A) (AID 2282951; active = hit-call score of the fitted dose curve at least 0.9, where 1 is the maximum; inactive = score below 0.9). Conditions: HepG2 Attagene cis-factorial HIF1a reporter transcription; actives raise or lower the signal. In short, it runs like this:
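HepG2, transient cis-reporter library, 24 h dosing. RNA → RT (oligo dT) → PCR → 6-FAM primer extension → HpaI → CE. Bidirectional curve fit vs DMSO.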

Assay [2] has as its target Nuclear receptor subfamily 1 group I member 3 (Homo sapiens) (UniProt Q14994). The assay can be described thus: ATG_CAR_TRANS: Attagene TRANS-FACTORIAL HepG2 Assay for human Constitutive Androstane Receptor (CAR) (AID 2282969).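 Also: activators raise reporter mRNA above DMSO so AC50 marks induction.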 Conditions: HepG2 Attagene TRANS-FACTORIAL CAR reporter. The gist of the method:
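HepG2 cells transiently transfected with GAL4-UAS reporter units; TRANS format reads activity of exogenous chimeric NR-Gal4 protein. After 24 h dosing, reporter mRNA quantified by RT-PCR, 6-FAM labelling and capillary electrophoresis; gain of signal fitted against DMSO.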

The target in assay [3] is Glucocorticoid receptor (Homo sapiens) (UniProt P04150). The assay can be described thus: ATG_GR_TRANS: Attagene TRANS-FACTORIAL HepG2 Assay for human Glucocorticoid Receptor (GR) (AID 2282978).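 Also: activators score as hits since higher reporter transcript over DMSO is fitted.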 Conditions: HepG2 Attagene TRANS GR reporter, mRNA transcription. In short, it runs like this: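 Multiplexed TRANS reporter system, HepG2; 24 h exposure; RNA → oligo(dT) RT → reporter-specific PCR → 6-FAM primer extension → HpaI cut → CE fluorescence. Gain-of-signal vs DMSO.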
Sequence of Glucocorticoid receptor (Homo sapiens) (P04150 whole entry, looked up): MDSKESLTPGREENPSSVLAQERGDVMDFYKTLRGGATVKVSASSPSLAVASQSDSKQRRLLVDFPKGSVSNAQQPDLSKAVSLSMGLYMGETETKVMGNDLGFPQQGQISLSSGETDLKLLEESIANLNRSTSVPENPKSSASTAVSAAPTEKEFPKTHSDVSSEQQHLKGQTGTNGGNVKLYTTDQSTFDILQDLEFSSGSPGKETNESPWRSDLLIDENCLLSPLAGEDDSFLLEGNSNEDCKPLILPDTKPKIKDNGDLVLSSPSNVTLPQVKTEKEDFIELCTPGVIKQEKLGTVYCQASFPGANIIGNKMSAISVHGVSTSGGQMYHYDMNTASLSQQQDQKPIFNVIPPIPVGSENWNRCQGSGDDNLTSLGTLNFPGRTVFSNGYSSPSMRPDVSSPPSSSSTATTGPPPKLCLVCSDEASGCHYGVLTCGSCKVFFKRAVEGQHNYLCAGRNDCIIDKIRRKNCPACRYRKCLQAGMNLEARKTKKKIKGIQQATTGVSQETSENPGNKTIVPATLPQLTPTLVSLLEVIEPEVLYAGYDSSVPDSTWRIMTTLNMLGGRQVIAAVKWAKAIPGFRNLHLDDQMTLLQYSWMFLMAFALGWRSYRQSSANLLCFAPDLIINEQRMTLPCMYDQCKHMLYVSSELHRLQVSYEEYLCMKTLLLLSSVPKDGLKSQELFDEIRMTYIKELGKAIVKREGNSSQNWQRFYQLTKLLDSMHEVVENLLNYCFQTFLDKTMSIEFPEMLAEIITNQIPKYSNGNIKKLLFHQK

For assay [4], the target named is Oxysterols receptor LXR-alpha (Homo sapiens) (UniProt Q13133). Description: ATG_LXRa_TRANS: Attagene TRANS-FACTORIAL HepG2 Assay for human Liver X Receptor alpha (LXRa) (AID 2282980). Conditions: HepG2 Attagene TRANS reporter, LXRa transactivation. The gist of the method:
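Transient HepG2 transfectants, 24 h dosing, RT-PCR/CE mRNA reporter quantitation; gain-of-signal vs DMSO.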

In assay [5] the target is Nuclear receptor subfamily 4 group A member 2 (Homo sapiens) (UniProt P43354). The assay can be described thus: ATG_NURR1_TRANS: Attagene TRANS-FACTORIAL HepG2 Assay for human Nuclear Receptor Related Protein 1 (NURR1) (AID 2282985). Conditions: HepG2 Attagene TRANS reporter, mRNA readout. The gist of the method:
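HepG2 cells transiently transfected with NURR1-Gal4 chimera and GAL4-UAS reporter units; after 24 hr compound exposure, reporter mRNA quantified by RT-PCR and capillary electrophoresis; gain of signal fitted against DMSO.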

The target of assay [6] is Peroxisome proliferator-activated receptor gamma (Homo sapiens) (UniProt P37231). The assay can be described thus: ATG_PPARg_TRANS: Attagene TRANS-FACTORIAL HepG2 Assay for human Peroxisome Proliferator-activated Receptor-gamma (PPARg) (AID 2283007). In short, it runs like this:
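Human hepatoma HepG2, transient MRTU transfection, 24 h treatment. mRNA reporter signal by RT-PCR plus capillary electrophoresis, fluorescence detection; fitted for increase over DMSO negative control.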

Assay [7] concerns the target human RAR-related Orphan Receptor beta (RORb), RORB (gene 6096) (UniProt Q92753). Description: ATG_RORb_TRANS: Attagene TRANS-FACTORIAL HepG2 Assay for human RAR-related Orphan Receptor beta (RORb) (AID 2283010). In short, it runs like this:
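HepG2 cells transiently transfected with GAL4-UAS reporter units expressing chimeric NR-Gal4 protein; reporter mRNA measured 24 h after dosing by RT-PCR, 6-FAM labelling and capillary electrophoresis. Gain-of-signal fitted relative to DMSO baseline.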

Assay [8] addresses human Vitamin D Receptor (VDR), VDR (gene 7421) (UniProt P11473). Description: ATG_VDR_TRANS: Attagene TRANS-FACTORIAL HepG2 Assay for human Vitamin D Receptor (VDR) (AID 2283022). The gist of the method:
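Fluorescence of labelled reporter cDNA fragments, resolved by capillary electrophoresis, gives mRNA induction after 24 h treatment of HepG2 cells carrying transfected Gal4-fusion reporter units. Activity is fitted in the positive direction with DMSO as baseline.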

Assay [9] can be described thus: TOX21_p53_BLA_p3_viability: Viability Assessment in the Tox21 HCT-116 p53 Agonism Beta-lactamase Assay, Phase 3 (AID 2283593).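 Also: cells exposed to compound for 16 h before reading.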 The gist of the method:
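HCT116 cells, 4000/well, dosed 5 h after plating by pin transfer (217-fold dilution from DMSO stock) and incubated 16 h at 37C, 5% CO2. Viability read as ATP luminescence with CellTiter-Glo after 30 min at room temperature.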

Assay [10] can be described thus: TOX21_p53_BLA_p4_viability: Viability Assessment in the Tox21 HCT-116 p53 Agonism Beta-lactamase Assay, Phase 4 (AID 2283597).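 Also: hits lower the luminescence signal meaning cytotoxicity.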 The gist of the method:
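Compound exposure of HCT116 cells lasts 16 h at 37C, 5% CO2, with DMSO stocks diluted 217-fold. Cellular ATP is then quantified by CellTiter-Glo luminescence after 30 min at room temperature.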

Assay [11] concerns the target Bile acid receptor (Homo sapiens) (UniProt Q96RI1). Description: ATG_IR1_CIS: Attagene CIS-FACTORIAL HepG2 Assay for human Nuclear Receptor Subfamily 1 Group H Member 4 (NR1H4), IR1 submotif (AID 2282946; active = hit-call score of the fitted dose curve at least 0.9, where 1 is the maximum; inactive = score below 0.9). Conditions: IR1 reporter transcription, actives raise or lower the signal. In short, it runs like this:
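HepG2 cells transiently transfected with multiple cis-promoter-driven reporter units to measure endogenous transcription factor activity; 24 h exposure. Reporter mRNA read by RT-PCR, FAM labelling, HpaI digestion and capillary electrophoresis. Bidirectional fit versus DMSO.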

A short description of assay [12]: ATG_M_19_TRANS: Attagene TRANS-FACTORIAL HepG2 Assay for M19 Transcription Factor (Internal Marker) (AID 2282974). Conditions: HepG2 Attagene TRANS-FACTORIAL M19 internal marker reporter. In short, it runs like this: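 After transfection of HepG2 with GAL4-UAS-driven reporter constructs, cells are dosed for 24 h. Total RNA is reverse-transcribed, reporter sequences PCR-amplified and labelled, then HpaI-digested and sized by capillary electrophoresis.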

A short description of assay [13]: ATG_GAL4_TRANS: Attagene TRANS-FACTORIAL HepG2 Assay for GAL4 (Internal Marker) (AID 2282976). Conditions: HepG2 Attagene TRANS GAL4 internal marker reporter. In short, it runs like this:
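Fluorescence from capillary electrophoresis of labelled RT-PCR products quantifies reporter mRNA induction after 24 h dosing of HepG2 cells carrying transfected GAL4-UAS reporter transcription units. Vehicle DMSO serves as baseline.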

The target in assay [14] is Bile acid receptor (Homo sapiens) (UniProt Q96RI1). Description: ATG_FXR_TRANS: Attagene TRANS-FACTORIAL HepG2 Assay for Farnesoid X Receptor (FXR) (AID 2282979).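 Also: hits raise reporter mRNA above DMSO so AC50 marks FXR activation.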 Conditions: HepG2 Attagene TRANS FXR-GAL4 reporter transcription. In short, it runs like this:
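Chimeric FXR-GAL4 activity in transiently transfected human HepG2 liver cells is scored as induction of reporter mRNA after 24 h of dosing. Detection uses RT-PCR with fluorescent labelling and capillary electrophoresis, with DMSO serving as baseline.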

Assay [15] addresses human Peroxisome Proliferator-activated Receptor delta (PPARd), PPARD (gene 5467) (UniProt Q03181). Description: ATG_PPARd_TRANS: Attagene TRANS-FACTORIAL HepG2 Assay for human Peroxisome Proliferator-activated Receptor delta (PPARd) (AID 2283002). The gist of the method: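 HepG2 cells transiently transfected with GAL4-UAS multiplexed reporter units driven by exogenous chimeric NR-GAL4 proteins; 24 h compound exposure. Reporter mRNA measured by RT-PCR, 6-FAM primer extension, HpaI digestion and capillary electrophoresis; gain of signal fitted relative to DMSO.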

Assay [16] addresses human RAR-related Orphan Receptor gamma (RORg), RORC (gene 6097) (UniProt P51449). Description: ATG_RORg_TRANS: Attagene TRANS-FACTORIAL HepG2 Assay for human RAR-related Orphan Receptor gamma (RORg) (AID 2283011). In short, it runs like this:
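Activity is scored as increase in GAL4-UAS reporter mRNA over DMSO, detected by fluorescent RT-PCR and capillary electrophoresis in HepG2 cells transiently expressing a RORg-Gal4 chimera, 24 h after dosing.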

Assay [17] can be described thus: ACEA_ER_AUC_viability: ACEA Biosciences xCELLigence Real-Time Cell Analysis on Estrogen Receptor Agonism for Viability (AID 2283782).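 Also: continuous compound exposure with impedance area under curve over 80 h; hit means loss of impedance signal meaning reduced cell growth or viability.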 The gist of the method: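 T47D cells preconditioned in phenol red-free RPMI with charcoal-stripped FBS, then dosed with 8-point 1:4 series from 100 uM (up to 0.5% DMSO). Impedance monitored up to ~80 h; area-under-curve loss versus DMSO taken as viability.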

Assay [18] can be described thus: ATG_PPRE_CIS: Attagene CIS-FACTORIAL HepG2 Assay for human Peroxisome Proliferator-activated Response Element (PPRE) (AID 2282958; active = hit-call score of the fitted dose curve at least 0.9, where 1 is the maximum; inactive = score below 0.9). Conditions: HepG2 PPRE cis-element reporter, Attagene transcription factor profiling; actives raise or lower the signal. In short, it runs like this: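 Transcript-level reporter induction in transfected HepG2 cells after 24 h chemical exposure, quantified by fluorescence from RT-PCR products separated by capillary electrophoresis.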

For assay [19], the target named is human Thyroid Receptor alpha (THRa1), THRA (gene 7067) (UniProt P10827). Description: ATG_THRa1_TRANS: Attagene TRANS-FACTORIAL HepG2 Assay for human Thyroid Receptor alpha (THRa1) (AID 2283014). In short, it runs like this: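 First, HepG2 cells receive multiple GAL4-UAS reporter units and the chimeric receptor. They are then dosed for 24 h, after which RNA is reverse-transcribed, amplified, labelled, HpaI-cut and sized by capillary electrophoresis; gain relative to DMSO is scored.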
Sequence of human Thyroid Receptor alpha (THRa1), THRA (gene 7067) (P10827 whole entry, looked up, the tested form may be a part): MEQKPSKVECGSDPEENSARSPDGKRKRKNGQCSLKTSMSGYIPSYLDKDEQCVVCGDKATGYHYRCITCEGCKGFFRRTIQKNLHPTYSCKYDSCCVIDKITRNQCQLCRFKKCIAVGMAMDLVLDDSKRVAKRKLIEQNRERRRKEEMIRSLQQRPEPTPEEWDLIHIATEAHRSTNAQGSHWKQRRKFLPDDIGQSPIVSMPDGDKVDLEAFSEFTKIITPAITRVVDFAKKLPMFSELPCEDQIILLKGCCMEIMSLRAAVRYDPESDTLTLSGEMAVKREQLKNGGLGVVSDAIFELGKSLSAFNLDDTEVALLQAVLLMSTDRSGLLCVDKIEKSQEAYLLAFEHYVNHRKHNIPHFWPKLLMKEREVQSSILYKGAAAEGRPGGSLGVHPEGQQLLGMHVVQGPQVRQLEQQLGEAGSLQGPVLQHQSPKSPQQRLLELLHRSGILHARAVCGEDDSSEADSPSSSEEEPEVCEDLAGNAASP

In assay [20] the target is human Peroxisome Proliferator-activated Receptor alpha (PPARa), PPARA (gene 5465) (UniProt Q07869). Description: ATG_PPARa_TRANS: Attagene TRANS-FACTORIAL HepG2 Assay for human Peroxisome Proliferator-activated Receptor alpha (PPARa) (AID 2283001). In short, it runs like this: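 HepG2 cells transiently transfected with multiplexed GAL4-UAS reporters driven by exogenous chimeric NR-Gal4 proteins; reporter mRNA measured after 24 h dosing. Read-out by RT-PCR, 6-FAM labelling, HpaI digestion and capillary electrophoresis; gain of signal versus DMSO.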

Sequence of Hypoxia-inducible factor 1-alpha (Homo sapiens) (Q16665 whole entry, looked up): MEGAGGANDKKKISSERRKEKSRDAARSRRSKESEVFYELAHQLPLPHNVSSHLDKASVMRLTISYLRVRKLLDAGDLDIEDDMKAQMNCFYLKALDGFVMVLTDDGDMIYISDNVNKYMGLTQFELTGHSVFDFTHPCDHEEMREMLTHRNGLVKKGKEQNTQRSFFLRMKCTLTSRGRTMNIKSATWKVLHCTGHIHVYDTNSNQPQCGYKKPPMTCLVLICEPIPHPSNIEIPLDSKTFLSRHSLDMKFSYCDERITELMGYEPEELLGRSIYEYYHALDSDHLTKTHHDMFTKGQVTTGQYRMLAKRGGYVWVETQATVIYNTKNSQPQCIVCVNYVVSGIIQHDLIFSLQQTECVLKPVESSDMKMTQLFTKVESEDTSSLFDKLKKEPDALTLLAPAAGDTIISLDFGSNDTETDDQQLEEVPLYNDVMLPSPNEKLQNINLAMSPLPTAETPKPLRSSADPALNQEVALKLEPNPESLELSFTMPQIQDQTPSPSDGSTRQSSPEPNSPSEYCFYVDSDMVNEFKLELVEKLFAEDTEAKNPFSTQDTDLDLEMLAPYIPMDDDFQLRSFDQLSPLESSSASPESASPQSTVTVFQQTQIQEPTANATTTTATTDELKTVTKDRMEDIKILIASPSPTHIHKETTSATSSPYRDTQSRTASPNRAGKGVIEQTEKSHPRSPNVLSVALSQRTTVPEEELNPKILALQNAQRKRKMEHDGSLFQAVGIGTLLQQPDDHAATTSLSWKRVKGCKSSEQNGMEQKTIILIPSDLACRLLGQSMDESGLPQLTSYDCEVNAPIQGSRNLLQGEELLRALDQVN
Sequence of Nuclear receptor subfamily 4 group A member 2 (Homo sapiens) (P43354 whole entry, looked up, the tested form may be a part): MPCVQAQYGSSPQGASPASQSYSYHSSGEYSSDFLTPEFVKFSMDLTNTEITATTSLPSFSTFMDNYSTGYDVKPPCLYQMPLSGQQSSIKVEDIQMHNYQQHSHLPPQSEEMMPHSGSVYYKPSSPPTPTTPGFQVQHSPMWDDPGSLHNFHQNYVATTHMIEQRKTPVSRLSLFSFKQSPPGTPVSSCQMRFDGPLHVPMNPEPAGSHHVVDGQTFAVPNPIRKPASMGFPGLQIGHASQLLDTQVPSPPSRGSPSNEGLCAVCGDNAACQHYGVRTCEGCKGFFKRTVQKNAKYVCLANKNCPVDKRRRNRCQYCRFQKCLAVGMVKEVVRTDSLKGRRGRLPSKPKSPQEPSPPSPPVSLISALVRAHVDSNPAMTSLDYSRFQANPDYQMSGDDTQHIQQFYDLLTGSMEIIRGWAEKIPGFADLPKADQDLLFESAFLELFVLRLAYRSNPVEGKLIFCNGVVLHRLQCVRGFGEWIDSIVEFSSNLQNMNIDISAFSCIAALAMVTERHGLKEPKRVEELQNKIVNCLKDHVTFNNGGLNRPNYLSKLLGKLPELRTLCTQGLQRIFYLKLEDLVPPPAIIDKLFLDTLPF
Sequence of human RAR-related Orphan Receptor beta (RORb), RORB (gene 6096) (Q92753 whole entry, looked up, the tested form may be a part): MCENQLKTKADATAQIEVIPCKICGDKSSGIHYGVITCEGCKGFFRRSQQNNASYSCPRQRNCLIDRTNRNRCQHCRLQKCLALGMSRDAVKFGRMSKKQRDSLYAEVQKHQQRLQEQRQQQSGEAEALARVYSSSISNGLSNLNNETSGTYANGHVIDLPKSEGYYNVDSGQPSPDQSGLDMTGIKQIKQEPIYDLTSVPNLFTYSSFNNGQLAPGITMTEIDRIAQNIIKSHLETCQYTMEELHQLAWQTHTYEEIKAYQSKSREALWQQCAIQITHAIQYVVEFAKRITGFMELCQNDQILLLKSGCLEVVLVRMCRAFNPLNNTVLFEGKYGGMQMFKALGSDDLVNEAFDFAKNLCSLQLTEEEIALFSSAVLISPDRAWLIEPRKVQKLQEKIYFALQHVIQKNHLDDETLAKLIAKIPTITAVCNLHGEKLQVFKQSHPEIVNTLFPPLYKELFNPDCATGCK
Sequence of human Vitamin D Receptor (VDR), VDR (gene 7421) (P11473 whole entry, looked up, the tested form may be a part): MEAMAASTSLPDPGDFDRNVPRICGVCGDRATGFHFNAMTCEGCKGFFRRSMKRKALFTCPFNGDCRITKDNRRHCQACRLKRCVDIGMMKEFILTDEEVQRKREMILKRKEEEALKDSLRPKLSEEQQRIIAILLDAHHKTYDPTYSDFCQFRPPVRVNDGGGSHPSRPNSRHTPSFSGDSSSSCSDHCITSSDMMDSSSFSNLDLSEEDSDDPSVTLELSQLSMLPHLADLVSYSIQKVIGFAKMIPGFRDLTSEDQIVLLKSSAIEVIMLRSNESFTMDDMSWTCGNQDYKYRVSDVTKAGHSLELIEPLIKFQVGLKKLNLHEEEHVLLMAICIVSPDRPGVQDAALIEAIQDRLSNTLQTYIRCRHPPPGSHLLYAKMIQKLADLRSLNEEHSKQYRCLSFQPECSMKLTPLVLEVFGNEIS
Sequence of human Peroxisome Proliferator-activated Receptor delta (PPARd), PPARD (gene 5467) (Q03181 whole entry, looked up, the tested form may be a part): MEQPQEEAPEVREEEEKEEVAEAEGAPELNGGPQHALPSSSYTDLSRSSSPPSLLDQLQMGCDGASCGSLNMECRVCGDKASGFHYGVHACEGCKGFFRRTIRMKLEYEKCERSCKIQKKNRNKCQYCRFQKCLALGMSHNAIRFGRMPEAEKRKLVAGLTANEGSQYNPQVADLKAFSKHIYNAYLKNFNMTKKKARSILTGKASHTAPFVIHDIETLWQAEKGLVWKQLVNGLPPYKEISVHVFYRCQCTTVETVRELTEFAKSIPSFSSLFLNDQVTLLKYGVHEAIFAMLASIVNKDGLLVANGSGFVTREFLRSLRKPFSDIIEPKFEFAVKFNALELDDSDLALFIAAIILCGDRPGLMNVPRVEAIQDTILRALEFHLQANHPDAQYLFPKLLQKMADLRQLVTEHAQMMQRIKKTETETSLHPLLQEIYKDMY
Sequence of Nuclear receptor subfamily 1 group I member 3 (Homo sapiens) (Q14994 whole entry, looked up, the tested form may be a part): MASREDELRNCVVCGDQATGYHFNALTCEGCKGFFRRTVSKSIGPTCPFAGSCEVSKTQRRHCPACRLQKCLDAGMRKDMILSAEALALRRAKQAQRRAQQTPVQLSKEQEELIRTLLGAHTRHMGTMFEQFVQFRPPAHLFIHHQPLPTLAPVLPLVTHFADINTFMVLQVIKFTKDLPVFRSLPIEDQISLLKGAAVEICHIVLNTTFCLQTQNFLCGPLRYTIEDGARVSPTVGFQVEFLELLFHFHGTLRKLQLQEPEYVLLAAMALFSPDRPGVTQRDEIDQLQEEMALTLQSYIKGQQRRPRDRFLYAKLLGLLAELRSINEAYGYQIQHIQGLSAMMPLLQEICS
Sequence of human RAR-related Orphan Receptor gamma (RORg), RORC (gene 6097) (P51449 whole entry, looked up, the tested form may be a part): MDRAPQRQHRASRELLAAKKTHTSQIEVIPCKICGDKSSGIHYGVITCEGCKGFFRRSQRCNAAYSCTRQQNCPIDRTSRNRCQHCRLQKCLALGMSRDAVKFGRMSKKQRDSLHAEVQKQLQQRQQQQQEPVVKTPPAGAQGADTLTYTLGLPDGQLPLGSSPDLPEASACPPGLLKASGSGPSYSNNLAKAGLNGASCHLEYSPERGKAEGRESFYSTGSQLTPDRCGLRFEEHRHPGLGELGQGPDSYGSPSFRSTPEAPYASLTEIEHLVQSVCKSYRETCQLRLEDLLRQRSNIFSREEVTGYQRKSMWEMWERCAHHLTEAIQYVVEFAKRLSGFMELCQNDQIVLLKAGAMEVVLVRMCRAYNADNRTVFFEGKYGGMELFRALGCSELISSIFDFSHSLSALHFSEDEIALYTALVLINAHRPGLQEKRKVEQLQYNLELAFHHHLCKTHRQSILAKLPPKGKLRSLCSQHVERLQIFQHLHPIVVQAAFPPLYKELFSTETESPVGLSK

With `Clc1ccc(Sc2cc(Cl)c(Cl)cc2Cl)cc1`, the compound was classed as inactive in assay [1], in assay [2], in [3], in assay [4], in [5] and in assay [6]. Moreover, the outcome in assay [7], in assay [8], in [9] and in assay [10] was inactive.
As a reminder, the AC50 is the concentration at which the activity in the assay is half-maximal. For `CCC(=O)OCc1ccc(OC)cc1`, the outcome in assay [11], in [1], in [2], in assay [12], in assay [13] and in assay [3] was inactive. The call in assay [14], in assay [4], in assay [5], in assay [15], in assay [16] and in assay [10] was inactive. The AC50 in [17] was 39.9 µM (active).
Consider `CCCCCCCC#N`, for which the call in [1], in assay [18], in assay [12], in [13], in [3] and in assay [4] was inactive. Further, the compound was called inactive in assay [5], in [19] and in [17].
`CCOC(=O)CC(=O)OCC`: the call in assay [11], in [12], in assay [13], in assay [3], in [14] and in assay [20] was inactive. Moreover, the compound was called inactive in [7], in assay [16], in assay [19], in assay [8] and in assay [9].
Regarding `CCCCC(CC)COC(=O)CS` (centres undefined), the compound was classed as inactive in [12], in assay [13], in assay [3], in assay [5], in assay [20] and in assay [8]. Moreover, the result in assay [9], in assay [10] and in assay [17] was inactive.
For the compound `C=C1CC[C@H]2C[C@@H]1C2(C)C`, the call in [1], in assay [18], in assay [13], in assay [4], in assay [5] and in [15] was inactive. Also, the outcome in [6], in [16], in assay [8] and in [17] was inactive.
For the compound `CCc1cc(C(N)=S)ccn1`, the result in assay [4], in [20], in assay [7], in assay [8], in assay [9] and in assay [10] was inactive.
As for `Brc1ccc(Oc2ccc(Br)cc2)cc1`, the outcome in [2], in [12], in [4], in assay [5], in assay [15] and in assay [16] was inactive. Moreover, the outcome in assay [19], in [8], in assay [9] and in assay [10] was inactive. In addition, the AC50 in assay [17] is 65.4 µM (active).
As for `Cc1cc(-n2nc3ccc(Cl)cc3n2)c(O)c(C(C)(C)C)c1`, the result in assay [11], in assay [1], in assay [2], in assay [13], in [3] and in assay [14] was inactive. Further, the result in assay [5], in assay [15], in [16] and in assay [9] was inactive.
